Compound activity from PubChem.
Most compounds without a hit are left out; they make up all but 4.7% or so of the library.
tim23-1 inh: inhibits growth of tim23-1 mutant yeast; AID 463212; S. cerevisiae tim23-1 growth, BacTiter-Glo luminescence, 24 h; inhibition, % at 20 µM; 330,000 tested, 1.3% active;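 active means growth inhibition of the mutant yeast at or above 50%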;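 further: temperature-sensitive mutant grown at 25 °C; plate controls were DMSO-treated mutant yeast for no effect and medium wells lacking yeast for full effect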
PfHsp90 set2: reduces growth (ATP signal) of yeast expressing P. falciparum Hsp90 | 310,000 tested, 0.32% active | inhibition, % at 9.4 µM | S. cerevisiae expressing PfHsp90, BacTiter-Glo ATP, 48 h; yeast lacking PDR1 and PDR3 efflux regulators;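 active means every replicate shows inhibition above about 80%, whatever the replicate mean, limit read from the data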;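 further: 0% = DMSO neutral controls and 100% = 20 µM radicicol positive controls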
TIM10 inh: inhibits growth of TIM10 yeast strain; 330,000 tested, 1.4% active; AID 463195; S. cerevisiae TIM10 strain growth, BacTiter-Glo luminescence, 24 h; inhibition, % at 10 µM;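 active means inhibition of 40% or more at the single tested concentration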;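 further: wild-type TIM10 isogenic control strain grown at permissive 25 °C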
tim10-1 inh: growth inhibitors of tim10-1 mutant yeast. S. cerevisiae tim10-1 ts strain growth, BacTiter-Glo, 24 h. inhibition, % at 20 µM. 330,000 tested, 2.2% active;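 active means inhibition of at least 40%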;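 further: mutant grown at 25 °C; 0% = DMSO wells with yeast and 100% = wells holding no yeast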
Calb FLC: affects C. albicans growth with fluconazole; C. albicans CaCi-2 (fluconazole-resistant clinical isolate) + fluconazole, Alamar Blue growth, 48 h; growth inhibition, % (test concentration not listed); 300,000 tested, 0.57% active;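 active means growth inhibition above about 58% in most replicates, limit read from the data, passing the limit was not always enough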;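 further: all wells also contain fluconazole at 8 µg/ml as a sub-toxic cotreatment; 0% = median of DMSO wells and 100% = median of geldanamycin control wells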
SKKanGAS inh: blocks kanamycin growth of S. pyogenes SKKanGAS strain; BacTiter-Glo, 6 h; AID 1662; inhibition, % at 7.5 µM; 300,000 tested, 1.3% active;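 active means mean replicate score, as percent of positive control median, at least 50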;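 further: strain carries kanamycin resistance gene driven by streptokinase promoter and grows in 40 µg/ml kanamycin; loss of luminescence reflects streptokinase promoter inhibition or plain growth inhibition; 0% = median of DMSO wells and 100% = positive control at its reference dose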
An asterisk follows results filed as active; . = not tested or not shown.

SMILES | tim23-1 inh | PfHsp90 set2 | TIM10 inh | tim10-1 inh | Calb FLC | SKKanGAS inh
CCCC(=O)NC(c1ccccc1OC)c1ccc2cccnc2c1O (stereo unspecified) | 27 | -39 | -21 | 18 | 101* | 14
Cc1onc(-c2ccccc2)c1C(=O)N/N=C(\N)COc1ccc(Cl)cc1 | -11 | 32 | 8 | 28 | 86* | -15
Cc1ccc(-n2c(CC#N)n[nH]c2=S)c(C)c1 | -5 | 8 | 4 | 4 | 12 | 0
CC(C(=O)Nc1ccc2c(c1)OCO2)N1CCC(N2CCCCC2)CC1 (stereo unspecified) | 16 | 11 | 4 | 8 | . | .
Cc1ccc(-n2c(Cc3ccccc3)n[nH]c2=S)c(C)c1 | 21 | 9 | 14 | 8 | 72* | -7
N#CCCN1CCN(Cc2ccccc2)CCC1=O | -2 | -7 | -1 | -7 | 1 | 4
Cc1cccc(C(=O)NNC2=C(C(=O)C(F)(F)F)CCC2)c1O | 19 | 8 | -33 | -40 | 105* | 104*
CCOC(=O)c1c(-c2ccc(OC)cc2)csc1/N=C/C1=C(O)CCCC1=O | 21 | 5 | 7 | 24 | 2 | 57*
CCN(CC(=O)Nc1ccc2c(c1)OCCO2)C(=O)CSCC(=O)Nc1ccc(C)cc1 | 15 | -10 | 4 | 14 | 0 | 12
CC(=O)c1ccc(NC(=O)CSc2nc(=O)n3cccc(C)c3n2)cc1 | 19 | -23 | -3 | -6 | 6 | -11
COCCn1c(SCC(=O)Nc2ccc(F)cc2)nc2c([nH]c3ccccc32)c1=O | 8 | 6 | 3 | 16 | -2 | 51*
CCOc1ccc(N2C(=O)CNC2=S)cc1 | 5 | . | -21 | 26 | -16 | 0
O=C(N/N=C/c1ccc([N+](=O)[O-])o1)c1cn(-c2ccccc2)nc1-c1ccc(Cl)cc1 | -1 | . | 30 | 26 | -4 | 107*
CC/C(=C/c1sc2ccccc2[n+]1CC)SC | 12 | -9 | -10 | 9 | -19 | -2
COc1ccc(/C=C/C(=O)NC(=S)NNC(=O)c2ccco2)cc1OC | -37 | -13 | -14 | -4 | 3 | 84*
CCOC(=O)C1=C(C)n2c(s/c(=C/c3cccc([N+](=O)[O-])c3)c2=O)=NC1c1ccc(O)c(OC)c1 (stereo unspecified) | 43 | -5 | 29 | 39 | 16 | 67*
Cc1cc(Cl)c2oc(C(=O)N(CCO)Cc3ccccc3)c(C)c2c1 | 32 | -1 | -5 | -9 | 13 | 0
Cc1cccc(C(=O)Nc2cccc(C(=O)N3CCOCC3)c2)c1 | 12 | 26 | 4 | 8 | 23 | -11
NC(=O)c1cc[n+](CC(=O)NC(=O)Nc2ccccc2)cc1 | 0 | -2 | 3 | -11 | . | .
COc1ccccc1-c1cc(-c2ccccc2)nc(SCC(=O)O)c1C#N | 7 | 2 | 11 | 13 | 25 | 84*
Cc1c(C(=O)N2CCN(c3ccccn3)CC2)sc2ncnc(N3CCN(c4ccccc4)CC3)c12 | 14 | 3 | -4 | 14 | 11 | 12
Oc1ccc(N=Nc2ccccc2C(F)(F)F)c2cccnc12 | 7 | -25 | 7 | 19 | 98* | 98*
Oc1ccc(Cl)c2cccnc12 | . | 108* | . | . | . | .
CCCOc1ccc(/C=C/C(=O)N2CCN(c3ccccn3)CC2)cc1 | 41 | -47 | 13 | 32 | 3 | 1
COC(=O)C(C)Oc1ccc(-c2nccc(-c3ccccn3)n2)cc1 (stereo unspecified) | 29 | -4 | 19 | 35 | 5 | -6
SMILES | tim23-1 inh | PfHsp90 set2 | TIM10 inh | tim10-1 inh | Calb FLC | SKKanGAS inh
Cc1ccc(OCCSc2nc(NC(C)C)nc(NC(C)C)n2)cc1 | 24 | 8 | 17 | 13 | -6 | 72*
O=C(/C=C/c1ccco1)NC(=S)Nc1ccc(N2CCOCC2)c(Cl)c1 | -6 | 28 | 4 | -2 | 17 | 87*
Cc1c(CCOC(=O)C23CC4CC(CC(C)(C4)C2)C3)sc[n+]1Cc1ccccc1 | -3 | . | 19 | 17 | 101* | -2
Cc1ccc(OCC(=O)NNC(=S)NC(=O)C(C)(C)C)c(Br)c1 | 20 | 105* | -24 | 11 | 7 | 90*
Cc1nc(N2CCC(C)CC2)c2c(C)c(C(=O)Nc3cccc(C(F)(F)F)c3)sc2n1 | 16 | 41 | 27 | 34 | -7 | 21
O=C1CCc2ccc(OCCCCN3CCN(c4cccc(Cl)c4Cl)CC3)cc2N1 | -88 | 22 | -1 | -73 | 105* | 10
CCOC(=O)C1(Cc2ccccc2)CCN(Cc2cc(OC)c3c(c2)OCO3)CC1 | 14 | -19 | -2 | -19 | 9 | -9
COc1cc2cc(CCCOC(=O)CCCC(=O)O)oc(=O)c2cc1OC | -7 | 4 | -13 | 4 | . | .
Cc1cccc(NC(=O)Cn2c(=O)n3nc(CCn4nc(C)cc4C)nc3c3ccccc32)c1 | 11 | -2 | 11 | 12 | 5 | -4
COc1ccc2c(c1)C(c1ccc(Cl)cc1)NC(=O)C2 (stereo unspecified) | -4 | -6 | 0 | 12 | -14 | 5
O=C(OCC(=O)N1CCc2ccccc21)c1c2c(nc3ccccc13)CCCC2 | 34 | 19 | 40 | 39 | 2 | 21
Cc1cc2oc(C(=O)N(Cc3ccc(N(C)C)cc3)CC3CCCO3)c(C)c2cc1C (stereo unspecified) | 33 | -19 | 27 | 25 | 1 | 32
CCOC(=O)c1c(S(=O)(=O)Nc2ccc(C)cn2)c(C)n(C)c1C | 19 | -1 | 10 | 18 | 6 | -1
Cc1cccc(NC(=S)N/N=C/c2cccc(O)c2)c1C | 14 | 4 | 31 | 24 | 8 | 1
Cc1ccc(N=Nc2ccc(O)c3ncccc23)cc1C | 18 | -58 | 0 | 38 | 9 | 88*
Cc1ccc(Nc2nc(N)c3ccccc3n2)cc1C | 5 | 22 | 12 | 8 | 4 | 10
COc1ccc(-n2c(-c3ccc(Br)cc3)c[n+]3c2SC(C)C3)cc1 (stereo unspecified) | 13 | -17 | 30 | 12 | 88* | -1
O=C1/C(=N\S(=O)(=O)c2cccs2)C([n+]2cccc(Cc3ccccc3)c2)=C([O-])c2ccccc21 | -19 | -8 | -27 | -13 | 9 | 106*
Cc1ccc(C(c2cc(Br)ccc2O)N2CCSCC2)cc1 (stereo unspecified) | 10 | -16 | 6 | 12 | 12 | 46
COc1ccc(N(CC(=O)NC2CCCCC2C)S(=O)(=O)c2c(C)nn(C)c2C)cc1 (stereo unspecified) | 8 | 6 | 9 | 3 | -7 | -5
Cc1ccc(S(=O)(=O)N(C)C[C@@H]2Oc3ccc(NC(=O)Nc4cccc5ccccc45)cc3C(=O)N([C@H](C)CO)C[C@H]2C)cc1 | 2 | 1 | 6 | 1 | . | .
